From PubChem BioAssay
SW480 rerep: DNA re-replication induction in SW480 cells | SW480 DNA re-replication, Hoechst DNA content imaging, 48 h | Potency, µM (highest dose often 46.1 µM), for inactives: top-dose re-replication activation, most hits filed as activators | hit rate 1.8% among 340,000 | AID 624297; also: % of control where 0% means no effect; nearly all actives have a fitted effect of over 55% in size
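First, 250 cells per well were seeded. Next, compound or vehicle (23 nL) was pinned in, plates sat 48 hr at 37 C. Finally Hoechst was added for 40 min before fluorescence scanning.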
ELG1 repair inh: ELG1-dependent DNA repair inhibition. HEK293T ELG1-luciferase reporter, luminescence, 16 h; DNA damage induced by 5-fluorouridine. Potency, µM (titrated, usually from 46.1 µM), inactives show at the top dose activity change, negative = inhibition, hits mostly inhibitors. hit rate 2.3% among 330,000. AID 504467; also: % is scaled to controls: 0 for no effect and ±100 for the full control effect; nearly all actives have a fitted effect of over 55% in size
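In this reporter screen, reduction of luminescence relative to DMSO vehicle indicated activity. Compounds and 5-fluorouridine were added together to 2,000 cells per well, incubated for 16 hr at 37 °C, then developed with ONE-Glo.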
ELG1 genotoxic: induces genotoxicity in HEK293T cells with luciferase-tagged ELG1. HEK293T ELG1-luciferase reporter, luminescence, 16 h. hit rate 1.3% among 330,000. Potency, µM (series often up to 46 µM), inactives show at the top dose activity change, positive = activation, hits mostly activators; also: % of control where 0% means no effect; nearly all actives have a fitted effect of over 60% in size
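Step 1: seed 2,000 HEK293T ELG1-luciferase cells per well. Step 2: add compound or DMSO, incubate 16 hr at 37 °C. Step 3: ONE-Glo, 30 min at room temperature, read luminescence.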
A-T KAP1 phos: potential ataxia-telangiectasia treatments restoring KAP-1 phosphorylation | Potency, µM (doses to about 57.5 µM), for inactives: at the highest dose activation, hits mostly activators | F2112 A-T fibroblasts, KAP-1 phosphorylation AlphaLISA; neocarzinostatin DNA damage 30 min before lysis | hit rate 0.19% among 320,000; also: % of control where 0% means no effect; nearly all actives have a fitted effect of over 45% in size
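hTERT-immortalized A-T patient fibroblasts (F2112), 500 cells/well in OPTI-MEM, 1% FBS, got compounds for 60 min, then NCS for 30 min at 37C. Lysates were then assayed for phospho-KAP-1 by AlphaLISA (anti-pKAP1 donor, anti-KAP1 acceptor beads), 6 hr at 25C.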
p53 reactivator: re-activators of mutant p53 | H1299 p53-A138V BP100-luciferase reporter, luminescence, 24 h | Potency, µM (titrated, usually from 92.2 µM), for the others: at the highest dose activity change, positive = activation, hits mostly activators | hit rate 0.063% among 320,000; also: % of control where 0% means no effect; nearly all actives have a fitted effect of over 45% in size
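H1299 (p53-null), stable ts p53-A138V + BP100-Luc; 1000 cells/well, Opti-MEM/10% FBS; cpd 4 pt, 1:5; 24 h, 37 deg C, 5% CO2; detection reagent 10 min RT; luminescence.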
MCF10A rerep: DNA re-replication induction in MCF 10a cells. MCF 10A DNA re-replication, Hoechst nuclear intensity, 48 h. Potency, µM (titrated, usually from 46.1 µM), without a hit: at the top dose activity, positive = re-replication, actives largely listed as activators. hit rate 2.9% among 350,000. AID 624296; also: % of control where 0% means no effect; nearly all actives have a fitted effect of over 50% in size
Starred values were filed as active, the others as inactive; [ ] = dose if it differs, or a comment. Shown are actives, neighbours in structure and some others; about 7.1% of the full set was active somewhere. Calls follow the shape of the dose curve; as a rule, active = well fitted curve in the direction sought with a large enough effect; inconclusive = small, poorly fitted or top-dose-only effect, or another doubt; inactive = no such curve, though single readings can be large; an effect the other way counts as inactive or inconclusive. Potency is read from the fitted curve at half-maximal effect.

For COc1ccc(CC(=O)Nc2ccc(-c3ccc4nnc(C)n4n3)cc2)cc1OC the results were SW480 rerep -3%, ELG1 repair inh inconclusive, ELG1 genotoxic 21µM*, A-T KAP1 phos 2%, p53 reactivator -10% and MCF10A rerep 16%.
`Cc1cc(C(=O)COc2ccccc2C(N)=O)c(C)n1C1CC1` gave SW480 rerep -8%, ELG1 repair inh 5%, ELG1 genotoxic 5%, A-T KAP1 phos -3%, p53 reactivator inconclusive and MCF10A rerep 0.58µM*.
For COc1ccc(-n2nc(C(=O)NCC(=O)Nc3cc(OC)ccc3OC)c3ccccc3c2=O)cc1 the results were SW480 rerep -5%, ELG1 repair inh 13µM*, ELG1 genotoxic -16%, A-T KAP1 phos -1%, p53 reactivator -5% and MCF10A rerep 13%.
`Cc1ccccc1CS(=O)(=O)CC(O)CN1CCCC1=O` (configuration not stated) gave SW480 rerep -2%, ELG1 repair inh 13%, ELG1 genotoxic -1%, A-T KAP1 phos 26%, p53 reactivator 5% and MCF10A rerep 2%.
`COC(=O)N/N=C/c1cn(Cc2ccccc2F)c2ccccc12` gave SW480 rerep -2%[9.22 µM], ELG1 repair inh 21µM*, ELG1 genotoxic 1%, A-T KAP1 phos -19%, p53 reactivator -3% and MCF10A rerep inconclusive.
N#Cc1ccc(C(=O)Nc2nnc(-c3ccco3)o2)cc1 was read as SW480 rerep inconclusive, ELG1 repair inh 16µM*, ELG1 genotoxic -1%, A-T KAP1 phos 0%, p53 reactivator 14% and MCF10A rerep 3%.
For O=C(c1ccc(-n2cncn2)c([N+](=O)[O-])c1)N1CCN(S(=O)(=O)c2ccc(Cl)cc2)CC1 the results were SW480 rerep -1%, ELG1 repair inh -13%, ELG1 genotoxic -8%, A-T KAP1 phos -2%, p53 reactivator 11% and MCF10A rerep 17%.
For c1coc(-c2nnc(-c3ccco3)nn2)c1 the results were SW480 rerep 4µM*, ELG1 repair inh 9%, ELG1 genotoxic 4%, A-T KAP1 phos 2%, p53 reactivator 22% and MCF10A rerep -16%.
For CCc1ccccc1NC(=O)Nc1ccc2c(c1)OCO2 the results were SW480 rerep -3%, ELG1 repair inh inconclusive, ELG1 genotoxic inconclusive, A-T KAP1 phos -1%, p53 reactivator 4% and MCF10A rerep 1%.
For Cc1cccc(OCCNS(=O)(=O)c2ccc(Cl)cc2)c1 the results were SW480 rerep -7%, ELG1 repair inh 4%, ELG1 genotoxic 4%, A-T KAP1 phos 2%, p53 reactivator -2% and MCF10A rerep 12%.
COc1cc(OC)c2c(-c3cccc(-c4cccc(C)c4)c3)cc(=O)oc2c1 was read as SW480 rerep inconclusive, ELG1 repair inh inconclusive, ELG1 genotoxic -1%, A-T KAP1 phos 1%, p53 reactivator 8% and MCF10A rerep inconclusive.
COc1ccc(C2=NN3C(C2)c2ccccc2OC32C(=O)N(C)c3ccccc32)cc1 (configuration not stated) was read as SW480 rerep inconclusive, ELG1 repair inh inconclusive, ELG1 genotoxic 15µM*, A-T KAP1 phos 0%, p53 reactivator inconclusive and MCF10A rerep inconclusive.
CC1CCN(Cc2cc(=O)oc3cc(O)c(Cl)cc23)CC1 was read as SW480 rerep inconclusive, ELG1 repair inh 1%, ELG1 genotoxic -3%, A-T KAP1 phos 12%, p53 reactivator 2% and MCF10A rerep 15µM*.
For Cc1ccc(N(C)S(=O)(=O)c2cccc(C(=O)NCC(c3ccco3)N3CCCC3)c2)cc1 (configuration not stated) the results were SW480 rerep 3%, ELG1 repair inh -28%, ELG1 genotoxic -2%, A-T KAP1 phos -10%, p53 reactivator 3% and MCF10A rerep 8%.
